This note sets out measurements from PubChem BioAssay (NCI).

Some test systems named below: HCT-15 colon; HT29 colon; SNB-75 CNS; SNB-19 CNS; U251 CNS; PC-3 prostate; SK-MEL-5 melanoma; UACC-62 melanoma; LOX IMVI melanoma; SK-MEL-28 melanoma.
Test in all cases: NCI-60 one-dose screen, 48 h (100 = growth as untreated, 0 = no growth, -100 = all killed)
Holding throughout (conditions): 10 µM unless noted

Structures are written as SMILES. This is part of a sample that, as a whole, favours compounds with a hit. Of some 83,000 tested, about 20% had one in any assay.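 Single-dose data. Exposure time 48 hours. Values below 10 considered active.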 Unmarked numbers belong to inactive results. Activity calls are given as the source filed them.

Take `O=C(Nc1ccc2ncnc(Nc3cccc(C(F)(F)F)c3)c2c1)c1cccs1`: the growth in the assay on HCT-15 colon is 38.9%; in the assay on HT29 colon, 18%; in the assay on SNB-75 CNS it was 89.2%; with SNB-19 CNS it was 40.1%; in the assay with U251 CNS, 17%; with PC-3 prostate, 20.9%. The growth is 61.1% in the assay on SK-MEL-5 melanoma, 67.5% in the assay with UACC-62 melanoma, 65.5% with LOX IMVI melanoma and 89.1% in the assay with SK-MEL-28 melanoma.
On to `COCCOCCOCc1n(Cc2ccc3ccccc3n2)c2ccccc2[n+]1Cc1ccc2ccccc2n1`, for which the growth with HCT-15 colon is 109%; with HT29 colon, 15.3%; with SNB-75 CNS it was 4.56% (active); in the assay with SNB-19 CNS, 22.4%; with U251 CNS, 10.8%; with PC-3 prostate, 13.7%. Also, the growth in the assay with SK-MEL-5 melanoma was -14.6% (active); in the assay on UACC-62 melanoma, 14.5%; in the assay with LOX IMVI melanoma it was 28.6%; in the assay on SK-MEL-28 melanoma, 41.8%.
In the case of `C#C[C@@]1(O)[C@@H](CO)O[C@@H](n2cc(-c3ccco3)c3c(N)ncnc32)[C@@H]1O`, the growth was 59.3% in the assay on HCT-15 colon; 28.8% with HT29 colon; 14.6% in the assay with SNB-75 CNS; 94.4% in the assay on SNB-19 CNS; 81.8% with U251 CNS; 49.1% with PC-3 prostate. Also, the growth was 89% in the assay on SK-MEL-5 melanoma, 80.2% with UACC-62 melanoma, 65.6% with LOX IMVI melanoma and 93.2% in the assay on SK-MEL-28 melanoma.
`O=C(O)c1cn(C2CC2)c2cc(N3CCN(C(=O)CSc4nnc(-c5ccc(Cl)cc5)n4-c4ccccc4)CC3)c(F)cc2c1=O`: the growth in the assay with HCT-15 colon was 104%; with HT29 colon, 97.2%; in the assay with SNB-75 CNS, 95.8%; in the assay on SNB-19 CNS, 91.3%; in the assay on U251 CNS, 101%; in the assay on PC-3 prostate it was 93.7%. Besides, the growth is 98.8% in the assay with SK-MEL-5 melanoma, 91.3% in the assay with UACC-62 melanoma, 72.3% in the assay with LOX IMVI melanoma and 109% with SK-MEL-28 melanoma.
As for `COc1ccc(C(=O)c2cc(OC)c(OC)c(OC)c2)cc1OC(=O)C(Cl)(Cl)Cl`, the growth in the assay on HCT-15 colon is 8.84% (active); in the assay on HT29 colon, 13.4%; with SNB-75 CNS it was 58%; in the assay with SNB-19 CNS it was 23.5%; in the assay on U251 CNS it was 5.44% (active); with PC-3 prostate it was 10.2%. The growth in the assay on SK-MEL-5 melanoma is -24.1% (active); in the assay with UACC-62 melanoma, 39.8%; in the assay on LOX IMVI melanoma it was 15.1%; with SK-MEL-28 melanoma, 51.6%.
As for `Nc1c(C(=O)c2ccccc2)sc2nc(-c3cc4ccccc4o3)cc(-c3ccc(Cl)cc3)c12`, the growth is 86.4% in the assay on HCT-15 colon; 106% in the assay on HT29 colon; 92.3% in the assay with SNB-75 CNS; 111% in the assay on SNB-19 CNS; 90% with U251 CNS; 87.5% in the assay with PC-3 prostate. Also, the growth with SK-MEL-5 melanoma is 97.8%; with UACC-62 melanoma it was 102%; in the assay with LOX IMVI melanoma, 86.5%; in the assay with SK-MEL-28 melanoma, 120%.
Take `COC1=CC2C=C(C3N(c4ccccc4)NC(=O)[C@@H]4CCCN34)C(=O)NC2C=C1` (stereo not given in full): the growth was 101% in the assay on HCT-15 colon; 102% with HT29 colon; 85% with SNB-75 CNS; 104% in the assay with SNB-19 CNS; 110% with U251 CNS; 102% in the assay with PC-3 prostate. Moreover, the growth in the assay on SK-MEL-5 melanoma is 102%; with UACC-62 melanoma, 104%; with LOX IMVI melanoma, 92.8%; in the assay with SK-MEL-28 melanoma, 108%.
On to `Nc1c(C(=O)Nc2cccc3ccccc23)sc2nc3c(cc12)CCCCCC3`, for which the growth with HCT-15 colon is 24.6%; in the assay on HT29 colon, 0.156% (active); in the assay on SNB-75 CNS, 10.6%; in the assay on SNB-19 CNS, 27.8%; with U251 CNS, 14.4%; in the assay with PC-3 prostate it was 35.1%. Further, the growth in the assay on SK-MEL-5 melanoma was 45.6%; with UACC-62 melanoma, 32.4%; in the assay with LOX IMVI melanoma it was 49.1%; in the assay with SK-MEL-28 melanoma, 65.8%.
In the case of `NC(=O)C(O)(c1ccccc1)c1ccccc1`, the growth in the assay with HCT-15 colon is 101%; with HT29 colon it was 92.3%; in the assay with SNB-75 CNS, 89%; in the assay with SNB-19 CNS, 99.4%; in the assay with U251 CNS it was 101%; in the assay with PC-3 prostate it was 87.3%. Besides, the growth is 106% with SK-MEL-5 melanoma, 95.9% in the assay on UACC-62 melanoma, 100% with LOX IMVI melanoma and 112% in the assay with SK-MEL-28 melanoma.
For `COc1ccc(-c2cs/c(=N\N=C\c3ccc(O)cc3O)n2/N=C/c2ccc(O)cc2O)cc1`, the growth with HCT-15 colon is -53.1% (active); with HT29 colon it was -29% (active); with SNB-75 CNS, 29.7%; in the assay on SNB-19 CNS, 5.62% (active); in the assay with U251 CNS it was -35.8% (active); in the assay with PC-3 prostate it was -67.3% (active). For the same compound, the growth in the assay on SK-MEL-5 melanoma was -38.6% (active); in the assay on UACC-62 melanoma, -36.3% (active); with LOX IMVI melanoma, -36% (active); in the assay with SK-MEL-28 melanoma it was -22.9% (active).
For the compound `C=C1C(=O)O[C@H]2[C@H]1CC/C(COC(=O)c1cc3ccccc3o1)=C\CC[C@@]1(C)O[C@@H]21`, the growth in the assay with HCT-15 colon is -68.6% (active); with HT29 colon, -49.6% (active); in the assay with SNB-75 CNS, 76.5%; in the assay on SNB-19 CNS, 16.7%; in the assay on U251 CNS, 15.4%; in the assay on PC-3 prostate, -8.8% (active). In addition, the growth is 7.03% (active) in the assay with SK-MEL-5 melanoma, -37.7% (active) with UACC-62 melanoma, -89.3% (active) with LOX IMVI melanoma and -48% (active) in the assay with SK-MEL-28 melanoma.
As for `C#Cc1ccccc1NC(=O)c1sc2nc3c(cc2c1N)CCCCCC3`, the growth in the assay on HCT-15 colon was 70.2%; with HT29 colon, 36.3%; in the assay on SNB-75 CNS it was 39.2%; in the assay on SNB-19 CNS it was 76.5%; in the assay on U251 CNS, 23.4%; in the assay with PC-3 prostate, 77.4%. In addition, the growth with SK-MEL-5 melanoma is 89.6%; in the assay on UACC-62 melanoma, 91.8%; in the assay on LOX IMVI melanoma, 22.8%; with SK-MEL-28 melanoma, 91.1%.
As for `O=C(CCc1nnc2sc(OCc3ccccc3)nn12)c1nc2ccc([N+](=O)[O-])cc2[nH]1`, the growth with HCT-15 colon was 108%; in the assay with HT29 colon, 107%; in the assay with SNB-75 CNS, 103%; in the assay on SNB-19 CNS, 108%; in the assay with U251 CNS, 99.8%; with PC-3 prostate, 94.4%. The growth was 110% in the assay with SK-MEL-5 melanoma, 96.6% with UACC-62 melanoma, 91.3% in the assay on LOX IMVI melanoma and 115% with SK-MEL-28 melanoma.
